Experimental data reported in article PMC8384837, “Expanding the binding specificity for RNA recognition by a PUF domain”.
Positions count from the first letter of the chain named.

Assays:
Experiment in all cases: yeast three-hybrid, YBZ-1, SC-Leu-His + 0.5 mM 3-AT, 4 days
Conditions in all cases: tags: N-Gal4 AD-HA kept; label: inside an RPR1-promoter hybrid RNA with tandem MS2 sites; ssRNA
PUM1 PUF domain R8-QWS = PUM1 PUF domain R8-QWS (Homo sapiens, UniProt Q14671 828-1176, N1122Q;Y1123W;Q1126S)
Summary of the method: (§1)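 Sequencing with Illumina followed PCR amplification of the repeat regions from transformants grown four days on SC-Leu (input) or SC-Leu-His + 0.5 mM 3-AT (selection). The transformants were strain YBZ-1 with a LexA–MS2 coat fusion and a HIS3 reporter, carrying Pumilio-1 PUF domain libraries and matching RNA elements. The interaction score is the log change in variant frequency from input to selection, computed in log2 with a pseudocount of 1 for absent variants.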

PUM1 PUF domain R4-WAG = PUM1 PUF domain R4-WAG (Homo sapiens, UniProt Q14671 828-1176, N971W;H972A;Q975G)
Summary of the method: as §1

PUM1 PUF domain R8-HWL = PUM1 PUF domain R8-HWL (Homo sapiens, UniProt Q14671 828-1176, N1122H;Y1123W;Q1126L)
Summary of the method: as §1

PUM1 PUF domain R3-CNY = PUM1 PUF domain R3-CNY (Homo sapiens, UniProt Q14671 828-1176, R936N;Q939Y)
Summary of the method: as §1

PUM1 PUF domain R6-SFQ = molecular target: T1, PUM1 PUF domain R6-SFQ (Homo sapiens, UniProt Q14671 828-1176, N1043S;Y1044F)
T1 sequence: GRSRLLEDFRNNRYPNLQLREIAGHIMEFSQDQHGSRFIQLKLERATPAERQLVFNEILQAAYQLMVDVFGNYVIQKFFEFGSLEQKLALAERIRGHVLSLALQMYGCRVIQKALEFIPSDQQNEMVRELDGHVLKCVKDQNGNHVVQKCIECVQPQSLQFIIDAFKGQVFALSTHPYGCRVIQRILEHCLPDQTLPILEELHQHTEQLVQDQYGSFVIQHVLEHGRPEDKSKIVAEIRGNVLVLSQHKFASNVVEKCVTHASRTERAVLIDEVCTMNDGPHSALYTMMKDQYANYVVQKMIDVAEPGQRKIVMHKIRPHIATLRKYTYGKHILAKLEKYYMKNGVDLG
Summary of the method: as §1

PUM1 PUF domain R6-HFG = molecular target: T2, PUM1 PUF domain R6-HFG (Homo sapiens, UniProt Q14671 828-1176, N1043H;Y1044F;Q1047G)
T2 sequence: T1 sequence with S216H, Q220G
Summary of the method: as §1

PUM1 PUF domain R5-PRA = PUM1 PUF domain R5-PRA (Homo sapiens, UniProt Q14671 828-1176, C1007P;Q1011A)
Summary of the method: as §1

PUM1 PUF domain R8-VHR = PUM1 PUF domain R8-VHR (Homo sapiens, UniProt Q14671 828-1176, N1122V;Y1123H;Q1126R)
Summary of the method: as §1

PUM1 PUF domain R3-LYA = PUM1 PUF domain R3-LYA (Homo sapiens, UniProt Q14671 828-1176, C935L;R936Y;Q939A)
Summary of the method: as §1

PUM1 PUF domain R3-RDS = PUM1 PUF domain R3-RDS (Homo sapiens, UniProt Q14671 828-1176, C935R;R936D;Q939S)
Summary of the method: as §1

PUM1 PUF domain R4-DWE = PUM1 PUF domain R4-DWE (Homo sapiens, UniProt Q14671 828-1176, N971D;H972W;Q975E)
Summary of the method: as §1

PUM1 PUF domain R5-KGR = PUM1 PUF domain R5-KGR (Homo sapiens, UniProt Q14671 828-1176, C1007K;R1008G;Q1011R)
Summary of the method: as §1

PUM1 PUF domain R8-HFS = PUM1 PUF domain R8-HFS (Homo sapiens, UniProt Q14671 828-1176, N1122H;Y1123F;Q1126S)
Summary of the method: as §1

PUM1 PUF domain R1-KLL = PUM1 PUF domain R1-KLL (Homo sapiens, UniProt Q14671 828-1176, S863K;R864L;Q867L)
Summary of the method: as §1

PUM1 PUF domain R7-KGS = PUM1 PUF domain R7-KGS (Homo sapiens, UniProt Q14671 828-1176, S1079K;N1080G;E1083S)
Summary of the method: as §1

PUM1 PUF domain R7-KRS = PUM1 PUF domain R7-KRS (Homo sapiens, UniProt Q14671 828-1176, S1079K;N1080R;E1083S)
Summary of the method: as §1

GGCUAGAACUAGUGGAUCCCCCGGCGCCCGGCGGCUCGAGCCCGGGUAAGUGUAAAUAGUCUGCAUGCCGCCGGGCGCCAUGCCUGCAGGUCGACUCUAGAAAACAUG
binding signal (PUM1 PUF domain R8-QWS): 4.13 log2 enrichment (interaction score) | binding signal (PUM1 PUF domain R4-WAG): 2.25 log2 enrichment (interaction score) | binding signal (PUM1 PUF domain R8-HWL): 3.96 log2 enrichment (interaction score) | binding signal (PUM1 PUF domain R3-CNY): 3.55 log2 enrichment (interaction score) | binding signal (PUM1 PUF domain R6-SFQ): 2.98 log2 enrichment (interaction score) | binding signal (PUM1 PUF domain R6-HFG): 5.43 log2 enrichment (interaction score) | binding signal (PUM1 PUF domain R5-PRA): 4.36 log2 enrichment (interaction score) | binding signal (PUM1 PUF domain R8-VHR): 3.13 log2 enrichment (interaction score) | binding signal (PUM1 PUF domain R3-LYA): 2.44 log2 enrichment (interaction score)

GGCUAGAACUAGUGGAUCCCCCGGCGCCCGGCGGCUCGAGCCCGGGUAAGUGUAAUUAGUCUGCAUGCCGCCGGGCGCCAUGCCUGCAGGUCGACUCUAGAAAACAUG
binding signal (PUM1 PUF domain R3-RDS): 2.88 log2 enrichment (interaction score) | binding signal (PUM1 PUF domain R3-LYA): 4.81 log2 enrichment (interaction score)

GGCUAGAACUAGUGGAUCCCCCGGCGCCCGGCGGCUCGAGCCCGGGUAAGUGUAGAUAGUCUGCAUGCCGCCGGGCGCCAUGCCUGCAGGUCGACUCUAGAAAACAUG
binding signal (PUM1 PUF domain R4-DWE): 4.93 log2 enrichment (interaction score)

GGCUAGAACUAGUGGAUCCCCCGGCGCCCGGCGGCUCGAGCCCGGGUAAGUGUCAAUAGUCUGCAUGCCGCCGGGCGCCAUGCCUGCAGGUCGACUCUAGAAAACAUG
binding signal (PUM1 PUF domain R5-KGR): 4.53 log2 enrichment (interaction score)

GGCUAGAACUAGUGGAUCCCCCGGCGCCCGGCGGCUCGAGCCCGGGUAAGCGUAAAUAGUCUGCAUGCCGCCGGGCGCCAUGCCUGCAGGUCGACUCUAGAAAACAUG
binding signal (PUM1 PUF domain R8-HWL): 4.14 log2 enrichment (interaction score) | binding signal (PUM1 PUF domain R8-VHR): 3.33 log2 enrichment (interaction score) | binding signal (PUM1 PUF domain R8-HFS): 2.47 log2 enrichment (interaction score)

GGCUAGAACUAGUGGAUCCCCCGGCGCCCGGCGGCUCGAGCCCGGGUAAGUGUAAAUCGUCUGCAUGCCGCCGGGCGCCAUGCCUGCAGGUCGACUCUAGAAAACAUG
binding signal (PUM1 PUF domain R1-KLL): 4.54 log2 enrichment (interaction score)

GGCUAGAACUAGUGGAUCCCCCGGCGCCCGGCGGCUCGAGCCCGGGUAAGUUUAAAUAGUCUGCAUGCCGCCGGGCGCCAUGCCUGCAGGUCGACUCUAGAAAACAUG
binding signal (PUM1 PUF domain R7-KGS): 3.39 log2 enrichment (interaction score) | binding signal (PUM1 PUF domain R7-KRS): 2.06 log2 enrichment (interaction score)
